C2C12 statin – suppression of simvastatin myotoxicity; hit rate 0.78% among 330,000; AID 602340; C2C12 myotubes + simvastatin, ATP luminescence, 48 h; scaled: DMSO 0, geranylgeraniol control 100; rescue of ATP level, % at 7.49 µM;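 active = mean ATP rescue above about 67%, or every replicate alone reaching that limit, limit read from the data, passing the limit was not always enough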;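 note: myotubes were challenged with 10 µM simvastatin during compound exposure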
NSD2 inh – NSD2 (human) methyltransferase inhibition | hit rate 0.54% among 310,000 | NSD2 peptide methylation, AlphaScreen, 120 min | inhibition, % at 12.5 µM | O96028; in the data active = inhibition above about 50%
Target sequence (O96028 whole entry, looked up): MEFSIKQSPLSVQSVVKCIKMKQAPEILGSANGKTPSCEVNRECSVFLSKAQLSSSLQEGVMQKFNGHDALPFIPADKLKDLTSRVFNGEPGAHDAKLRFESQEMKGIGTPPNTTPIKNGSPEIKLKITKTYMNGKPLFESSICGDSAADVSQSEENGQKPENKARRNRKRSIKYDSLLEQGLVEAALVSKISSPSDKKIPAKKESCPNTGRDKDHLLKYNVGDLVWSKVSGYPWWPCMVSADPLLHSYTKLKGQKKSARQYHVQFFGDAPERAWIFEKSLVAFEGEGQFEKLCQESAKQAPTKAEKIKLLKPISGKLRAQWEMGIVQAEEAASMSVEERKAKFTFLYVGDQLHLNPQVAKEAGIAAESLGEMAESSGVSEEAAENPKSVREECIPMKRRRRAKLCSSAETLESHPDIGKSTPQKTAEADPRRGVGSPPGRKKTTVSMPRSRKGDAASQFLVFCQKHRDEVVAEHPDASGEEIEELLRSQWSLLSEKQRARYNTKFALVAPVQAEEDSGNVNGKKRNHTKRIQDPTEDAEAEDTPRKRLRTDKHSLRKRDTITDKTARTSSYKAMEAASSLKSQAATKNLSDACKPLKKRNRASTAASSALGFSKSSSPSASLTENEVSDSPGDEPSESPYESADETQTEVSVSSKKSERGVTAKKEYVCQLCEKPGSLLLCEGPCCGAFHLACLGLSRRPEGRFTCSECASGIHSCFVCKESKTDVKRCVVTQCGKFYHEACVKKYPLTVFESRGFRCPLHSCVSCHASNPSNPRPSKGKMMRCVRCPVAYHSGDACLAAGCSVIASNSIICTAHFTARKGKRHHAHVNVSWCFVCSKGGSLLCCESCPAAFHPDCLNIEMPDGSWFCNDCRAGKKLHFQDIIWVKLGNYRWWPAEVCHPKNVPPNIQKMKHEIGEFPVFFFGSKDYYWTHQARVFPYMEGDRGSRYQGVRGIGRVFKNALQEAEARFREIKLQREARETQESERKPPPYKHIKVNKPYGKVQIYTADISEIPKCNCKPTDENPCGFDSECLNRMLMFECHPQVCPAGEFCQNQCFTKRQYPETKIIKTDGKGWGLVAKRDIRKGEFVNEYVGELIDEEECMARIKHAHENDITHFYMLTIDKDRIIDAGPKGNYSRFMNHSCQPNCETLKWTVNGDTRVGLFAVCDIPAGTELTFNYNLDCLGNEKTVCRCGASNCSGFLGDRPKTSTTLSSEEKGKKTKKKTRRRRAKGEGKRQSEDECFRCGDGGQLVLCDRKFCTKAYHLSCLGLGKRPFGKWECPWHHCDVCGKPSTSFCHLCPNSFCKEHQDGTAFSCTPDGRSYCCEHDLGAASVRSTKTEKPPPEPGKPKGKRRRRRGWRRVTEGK
miR-122 sensor – inhibitors of miR-122 in Huh7 cells. Huh7 miR-122 Renilla luciferase sensor, 48 h; neutral wells = 0, positive control = 100. activation (reporter increase), % at 12.5 µM. hit rate 0.3% among 340,000. AID 602342;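 active = mean replicate activation score at least 90 and every replicate individually at or above 90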;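 note: higher luciferase means less miR-122 activity so hits act as miR-122 inhibitors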
PglD DTNB – inhibitors of Campylobacter jejuni PglD acetyltransferase; purified PglD enzyme, DTNB colorimetric CoA detection; AID 602405; inhibition, % at 12.5 µM; hit rate 0.098% among 360,000; in the data active = inhibition above about 16%, passing the limit was not always enough
AlphaScreen art – interferes with AlphaScreen signal, flagging NSD2 false positives; AC35, µM (highest dose often 10 µM); AlphaScreen artifact counterscreen, preloaded methylated H4 peptide; hit rate 9.4% among 1,500; shares compounds with NSD2 inh; call rule not given here
A number is an active result; i = inactive; nt = no result given. This is a sample that favours compounds with a hit; in the whole collection about 1.2% have one here.

SMILES	C2C12 statin	NSD2 inh	miR-122 sensor	PglD DTNB	AlphaScreen art
COc1cccc(/C=C2\N=C(SC)SC2=O)c1OC	i	99	i	i	i
CC[n+]1ccc(/C=C/c2ccc(N(C)C)cc2)c2ccccc21	nt	94.2	nt	nt	8.67µM
CCCCN(CC)CCNC(=O)c1ccc2c(Cl)c3c(nc2c1)CCC3	i	75	i	i	i
Cc1c(C(=O)NC(C)C)oc2c1-c1[nH]ncc1CC2	i	55	i	i	i
O=C(COc1cccc(Cl)c1)N/N=C\c1cc2ccccc2nc1Cl	nt	i	i	i	nt
CCNC(=O)Nc1ccc2c(c1)C(=O)N(C)[C@@H]1CC[C@H](CC(=O)NCC3CC3)O[C@@H]1CO2	i	nt	i	i	nt
O=C1CSC(=Nc2ccc(F)cc2)N1	i	i	i	i	nt
CC(=O)c1c(C)nc(-c2ccc(Cl)cc2)nc1N=CN(C)C	nt	66	i	nt	i
Cc1noc(C)c1NC(=O)Nc1ccc2c(c1)C(=O)N([C@@H](C)CO)C[C@H](C)[C@H](CN(C)C)OCCCC[C@@H](C)O2	i	nt	i	i	nt
O=C(c1ccc2c(c1)OCO2)C1CCCN(Cc2ccc3cccc(F)c3n2)C1 (configuration not stated)	nt	51	nt	nt	i
O=C1CCCC(O)=C1N=Nc1ccc(C(=O)O)cc1	i	95.6	i	i	i
CN1CCN(C2=C(Cl)C(=O)c3ccccc3C2=O)CC1	nt	106	nt	nt	i
CCOc1ccc(C2=NNC(c3cccs3)=Nc3ccc(OC)cc32)cc1OCC	i	i	i	i	nt
C[C@@H]1CN([C@@H](C)CO)C(=O)Cc2cc(NC(=O)NC3CCCCC3)ccc2O[C@@H]1CN(C)S(=O)(=O)c1cn(C)cn1	i	nt	i	i	nt
C[C@@H]1CCCCO[C@@H](CN(C)Cc2ccc(C(F)(F)F)cc2)[C@@H](C)CN([C@@H](C)CO)C(=O)c2cc(NS(=O)(=O)c3cccs3)ccc2O1	i	nt	i	i	nt
COc1ccc(C(c2nnnn2CC2CCCO2)N2CCN(c3ccccc3)CC2)cc1 (configuration not stated)	i	i	i	i	nt
CSc1nc(N(C)C)nc(N(C)C#N)n1	nt	i	nt	nt	nt
CC1=NN(c2ccc(S(=O)(=O)O)cc2Cl)C(=O)C1	nt	71	nt	nt	i
N#Cc1c(N)n(-c2ccc(C(=O)O)cc2)c2nc3ccccc3nc12	i	74.0	i	i	i
C[C@@H]1CN([C@@H](C)CO)C(=O)Cc2cc(NS(=O)(=O)c3ccc(F)cc3)ccc2O[C@H]1CN(C)Cc1ccc2c(c1)OCO2	i	nt	i	i	nt
O=C(CSc1n[nH]c(-c2ccncc2)n1)Nc1ccc(Cl)c(Cl)c1	i	63	nt	i	i
O=C(O)COc1ccc2c(c1)O/C(=C\c1ccco1)C2=O	i	66	i	i	i
CCOC(=O)C(C(=O)OCC)c1cc(Br)c2noc3c2c1C(=O)c1ccccc1-3	nt	97	i	nt	i
CCOC(=O)c1c(NC(=O)COC)sc2c1CCCC2	i	57	i	i	i
O=C(CSc1nc(SCC(=O)NCc2ccccc2)n(-c2ccccc2)n1)NCc1ccccc1	i	81	i	i	i
SMILES	C2C12 statin	NSD2 inh	miR-122 sensor	PglD DTNB	AlphaScreen art
COc1ccc(C)cc1S(=O)(=O)Nc1ccccc1C	i	69	i	i	i
CCCNC(=O)C[C@@H]1CC[C@H]2[C@@H](COc3ccc(NC(=O)c4ccc(Cl)cc4)cc3C(=O)N2C)O1	i	nt	i	i	nt
CC(=O)Nc1cccc(NC(=O)c2ccc(Br)cc2)c1	i	i	i	i	nt
COc1cc(OC)c(C(=O)OCC(=O)Nc2c(C)n(C)n(-c3ccccc3)c2=O)cc1OC	i	i	nt	nt	nt
O=C1C(=O)C(Cl)=C(Cl)C(Cl)=C1Cl	i	91	i	i	i
CCN(CC)CCOc1ccc(C=NNc2nc3c([nH]2)c(=O)n(C)c(=O)n3C)cc1	i	51	i	i	i
OCCCNC(=S)Nc1ccc2nccnc2c1	nt	i	nt	nt	nt
CC1NC(=O)NC1CCCCCC(=O)Nc1ccc(F)cc1 (configuration not stated)	nt	103	nt	nt	1.9µM
CCOC(=O)C1CCCN(C(=O)c2ccc(OC(C)=O)cc2)C1 (configuration not stated)	i	93	i	i	i
O=C1NCCN/C1=C\C(=O)c1ccc(F)cc1	nt	i	nt	nt	nt
COc1cccc(CNC(=O)C[C@@H]2C=C[C@@H](NC(=O)C3CC3)[C@H](CO)O2)c1	i	nt	nt	i	nt
C[C@@H]1CN([C@@H](C)CO)C(=O)c2cc(-c3ccc(C#N)cc3)cnc2O[C@@H]1CN(C)C(=O)Nc1ccc(F)cc1	i	nt	i	i	nt
C/C=C/c1cnc2c(c1)C(=O)N([C@H](C)CO)C[C@H](C)[C@H](CN(C)Cc1cccc(C(=O)O)c1)O2	i	nt	i	i	nt
Cc1c(C(=O)c2no[n+]([O-])c2C(=O)c2cnn(C)c2C)cnn1C	i	66	nt	i	i
C[C@@H]1CN([C@H](C)CO)C(=O)c2cc(NC(=O)C3CCCCC3)ccc2O[C@@H](C)CCCCO[C@H]1CN(C)S(=O)(=O)c1ccc(Cl)cc1	nt	nt	i	i	nt
C[C@H](CO)N1C[C@H](C)[C@@H](CN(C)Cc2ccc(C(F)(F)F)cc2)OCCCC[C@H](C)Oc2ccc(NC(=O)c3ccncc3)cc2C1=O	i	nt	i	i	nt
Cc1c(NC(=O)C(C)OC(=O)c2ccc([N+](=O)[O-])s2)c(=O)n(-c2ccccc2)n1C (configuration not stated)	i	115	i	i	i
CSc1nc(N)nc(N(C)C)n1	nt	61	i	i	i
COc1ccc(NC(=O)Nc2ccc3c(c2)C(=O)N([C@H](C)CO)C[C@H](C)[C@H](CN(C)C(=O)Nc2ccc(F)cc2)OCCCC[C@H](C)O3)cc1	i	nt	i	i	nt
COCCNC(=O)C[C@H]1CC[C@H]2[C@@H](COc3ccc(NC(=O)c4cnccn4)cc3C(=O)N2C)O1	i	nt	i	i	nt
O=C(N[C@@H]1C=C[C@H](CC(=O)N2CCOCC2)O[C@H]1CO)c1cccc(F)c1	i	nt	i	i	nt
COc1ccccc1NC(=S)N1CCN(c2ccccc2F)CC1	i	i	i	i	nt
CCn1c(SCC(=O)N2CCCCC2)nc2c1c(=O)n(C)c(=O)n2C	i	69.4	i	i	i
CC(=O)Nc1ccc2c(c1)C(=O)N(C)[C@H]1CC[C@@H](CC(=O)NCc3ccccc3Cl)O[C@H]1CO2	i	nt	i	i	nt
CCN(CC)CC(=O)Nc1sc(C)cc1C(=O)c1ccccc1	i	i	i	i	nt
SMILES	C2C12 statin	NSD2 inh	miR-122 sensor	PglD DTNB	AlphaScreen art
C=CCC1C=C(Cc2ccccc2)CC(CC=C)N1 (configuration not stated)	nt	54	nt	nt	i
CCOC(=O)CN(C(=O)CCC(=O)Nc1cc(C)on1)C(C(=O)NC1CCCC1)c1cccnc1 (configuration not stated)	nt	i	i	i	nt
CC(C)NC(=O)N(C)C[C@H]1Oc2cc(-c3ccncc3)ccc2S(=O)(=O)N([C@H](C)CO)C[C@H]1C	i	nt	i	i	nt
CC(C)(C)/C=N/NC(=O)CNC(=O)c1ccc2c(c1)OCCO2	nt	50	nt	nt	i
CCN(C(=O)/C=C/c1ccc2c(c1)OCO2)c1ccccc1	nt	62	nt	nt	i
CCC(=O)Nc1ccc2c(c1)C(=O)N(C)[C@H]1CC[C@H](CC(=O)NCCc3ccncc3)O[C@H]1CO2	i	nt	i	nt	nt
COc1cccc(CNC(=S)Nc2ccc(Cl)cc2C)c1	i	75	i	i	i
CC12CCC(C)(c3nc4ccccc4nc31)C2(C)C	i	53	i	i	i
O=C(NCC[C@H]1CC[C@H](NS(=O)(=O)c2ccccc2)[C@H](CO)O1)c1ccccc1F	i	nt	nt	i	nt
